From PubChem BioAssay (EPA / NIEHS)
“And” between values parts separate entries of the source, which are not always exact repeats. Identical values can stand only once. Results filed as inconclusive are left out. The source made the active and inactive calls. How the source made its calls: active means hit-call score of the fitted dose curve at least 0.9, where 1 is the maximum; inconclusive means response in the unintended direction; inactive means score below 0.9. Peptide text beside a SMILES is read from it.

Key:
[1] = ATG_XTT_Cytotoxicity: Cytotoxicity Assessment in the Attagene TRANS-FACTORIAL HepG2 Assay (AID 2283584)
Outline: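 Cells: human HepG2, transiently transfected with MRTU reporter constructs. Exposure 24 h. Readout: XTT, cell number. Baseline/neg ctrl DMSO; loss-of-signal scored.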

[2] = TOX21_p53_BLA_p2_viability: Viability Assessment in the Tox21 HCT-116 p53 Agonism Beta-lactamase Assay, Phase 2 (AID 2283591);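 further: compound exposure lasted 16 h at 37 °C; actives lower the ATP signal meaning cytotoxicity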
Outline: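 HCT116 p53-bla cells, 4000/well, dosed after 5 h plating (217-fold dilution of DMSO stocks) and incubated 16 h at 37C. Viability taken as cellular ATP by CellTiter-Glo luminescence after 30 min RT; signal loss marks cytotoxicity.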

[3] = target: Cellular tumor antigen p53 (Homo sapiens) (UniProt P04637); assay: TOX21_p53_BLA_p2_ratio: Tox21 HCT-116 p53 Agonism Beta-lactamase Assay, Ratio, Phase 2 (AID 2283592)
Chain of Cellular tumor antigen p53 (Homo sapiens) (P04637 whole entry, looked up): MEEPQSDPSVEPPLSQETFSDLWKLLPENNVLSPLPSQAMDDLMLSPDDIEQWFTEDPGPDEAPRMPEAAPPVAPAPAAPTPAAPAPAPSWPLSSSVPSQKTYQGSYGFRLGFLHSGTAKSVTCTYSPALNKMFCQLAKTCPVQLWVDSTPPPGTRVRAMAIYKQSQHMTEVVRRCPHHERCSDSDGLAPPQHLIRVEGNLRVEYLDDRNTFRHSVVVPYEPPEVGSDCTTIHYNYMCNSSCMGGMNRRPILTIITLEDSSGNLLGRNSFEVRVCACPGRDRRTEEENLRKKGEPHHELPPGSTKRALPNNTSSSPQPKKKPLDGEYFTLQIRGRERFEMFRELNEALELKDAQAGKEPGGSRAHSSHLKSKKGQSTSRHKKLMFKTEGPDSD
Outline: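 Plated HCT116 p53-bla cells (4000/well) received compound after 5 h, then 16 h at 37C/5% CO2. CCF4-AM added, 2 h RT. Ratio of 460 to 530 nm emission taken as the p53 reporter signal.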

N=C1C=CC(=C(c2ccc(N)cc2)c2ccc(N)cc2)C=C1
outcome [1]: inactive
outcome [2]: inactive
AC50 [3]: 54.2 µM (active)

CCCC(CC)c1ccccc1 (stereo not drawn)
outcome [1]: inactive
outcome [2]: inactive
outcome [3]: inactive

CCCCCCCCCCCCCc1ccccc1
outcome [1]: inactive

C=CC(C)(CCC=C(C)C)OC(=O)C=Cc1ccccc1 (stereo not drawn)
outcome [1]: inactive
outcome [2]: inactive

CCCCC(CC)COC(=O)/C=C/c1ccc(OC)cc1 (stereo not drawn)
outcome [1]: inactive
outcome [2]: inactive

CCCCNS(=O)(=O)c1ccc(C)cc1
outcome [1]: inactive
outcome [2]: inactive
outcome [3]: inactive

Cc1ccc(S(=O)(=O)N=C=O)cc1
outcome [1]: inactive
outcome [2]: inactive

CC(C)c1cccc(C(C)C)c1N
outcome [1]: inactive
outcome [2]: inactive
outcome [3]: inactive

C=C(C)C1CC=C(C)CC1 (stereo not drawn)
outcome [1]: inactive
outcome [2]: inactive

COC(C=C(C)CCC=C(C)C)OC
outcome [1]: inactive
outcome [2]: inactive
outcome [3]: inactive

CC(C)=CCCC(C)=CC#N
outcome [1]: inactive
outcome [2]: inactive
outcome [3]: inactive

c1ccc2c(c1)[nH]c1ccccc12
outcome [1]: inactive
outcome [2]: inactive
outcome [3]: inactive

CC(C)OC(=O)c1ccccc1
outcome [1]: inactive
outcome [2]: inactive
outcome [3]: inactive

CCCCCCCCCCCC(=O)OCC
outcome [1]: inactive
outcome [2]: inactive
outcome [3]: inactive

O=C(Nc1ccccc1)c1cc(Cl)ccc1O
outcome [1]: inactive
AC50 [2]: 12.9 µM (active)
AC50 [3]: 3.55 µM (active)

CC(=O)CCC=C(C)C
outcome [1]: inactive
outcome [2]: inactive
outcome [3]: inactive

CCCCNS(=O)(=O)c1ccccc1
outcome [1]: inactive
outcome [2]: inactive
outcome [3]: inactive

O=S(=O)(O)c1ccc(Nc2nc(Nc3ccc(C=Cc4ccc(Nc5nc(Nc6ccc(S(=O)(=O)O)cc6)nc(N(CCO)CCO)n5)cc4S(=O)(=O)O)c(S(=O)(=O)O)c3)nc(N(CCO)CCO)n2)cc1
outcome [1]: inactive
outcome [2]: inactive
outcome [3]: inactive

CCCCCCC=O
outcome [1]: inactive
outcome [2]: inactive
outcome [3]: inactive

Fc1ccc(Br)cc1
outcome [1]: inactive
outcome [2]: inactive
outcome [3]: inactive

CC/C=C\CCOC(=O)c1ccccc1O
outcome [1]: inactive
outcome [2]: inactive
outcome [3]: inactive

CCOC(=O)/C=C\C(=O)OCC
outcome [1]: inactive
outcome [2]: inactive
outcome [3]: inactive

COc1ccc(C(=O)c2ccccc2)c(O)c1
outcome [1]: inactive
outcome [2]: inactive
outcome [3]: inactive

COC(=O)[C@H](Cc1ccccc1)NC(=O)[C@@H](N)CC(=O)O (H-Asp-Phe-OMe)
outcome [1]: inactive
outcome [2]: inactive
outcome [3]: inactive

Cc1noc(NS(=O)(=O)c2ccc(N)cc2)c1C
outcome [1]: inactive
outcome [2]: inactive
outcome [3]: inactive

CC(=O)CC(=O)Nc1ccccc1C
outcome [1]: inactive
outcome [2]: inactive
outcome [3]: inactive

O=C(O)c1ccc2c(c1)C(=O)OC2=O
outcome [1]: inactive
outcome [2]: inactive
outcome [3]: inactive

CC(C)CC(=O)OCc1ccccc1
outcome [1]: inactive
outcome [2]: inactive
outcome [3]: inactive

O=C1CCCCCCCCCCC1
outcome [1]: inactive
outcome [2]: inactive
outcome [3]: inactive

CN(C)c1ccc2nc3ccc(=[N+](C)C)cc-3sc2c1
outcome [1]: inactive
outcome [2]: inactive
AC50 [3]: 8.31 µM (active) and 23 µM (active) and 11.1 µM (active)

CC(C)(C)NC(=O)[C@H]1CC[C@H]2[C@@H]3CC[C@H]4NC(=O)C=C[C@]4(C)[C@H]3CC[C@]12C
outcome [1]: inactive
outcome [2]: inactive
outcome [3]: inactive

CCN1CCCC1=O
outcome [1]: inactive
outcome [2]: inactive
outcome [3]: inactive

C=C(C)OC(C)=O
outcome [1]: inactive
outcome [2]: inactive
outcome [3]: inactive

CC(C)(c1ccccc1)c1ccc(Nc2ccc(C(C)(C)c3ccccc3)cc2)cc1
outcome [1]: inactive
outcome [2]: inactive
outcome [3]: inactive

Oc1ccccc1Cc1ccccc1O
outcome [1]: inactive
outcome [2]: inactive
outcome [3]: inactive

C[Si](C)(C)N[Si](C)(C)C
outcome [1]: inactive
outcome [2]: inactive
outcome [3]: inactive

N#CC1(N)CCCCC1
outcome [1]: inactive
outcome [2]: inactive
outcome [3]: inactive

CC(CC(C)C)=NO
outcome [1]: inactive
outcome [2]: inactive
outcome [3]: inactive

CCCCOC(=O)C(C)CC (stereo not drawn)
outcome [1]: inactive
outcome [2]: inactive
outcome [3]: inactive

CCCCC(=O)O
outcome [1]: inactive
outcome [2]: inactive
outcome [3]: inactive

O=C(O)/C=C/c1ccccc1
outcome [1]: inactive
outcome [2]: inactive
outcome [3]: inactive

CC1C(C)(C)C2=C(C(=O)CCC2)C1(C)C (stereo not drawn)
outcome [1]: inactive
outcome [2]: inactive
outcome [3]: inactive

O=C(O)c1cc(O)c2ccccc2c1O
outcome [1]: inactive
outcome [2]: inactive
outcome [3]: inactive

C=CC(=O)OCCCCCCOC(=O)C=C
outcome [1]: inactive
outcome [2]: inactive
AC50 [3]: 69.1 µM (active) and 66.7 µM (active)

O=C1CCCCCCCCCCCN1
outcome [1]: inactive
outcome [2]: inactive
outcome [3]: inactive

C=C1C[C@H]2[C@@H]3C=C(C)C4=CC(=O)CC[C@]4(C)[C@H]3CC[C@]2(C)[C@@]1(OC(C)=O)C(C)=O
outcome [1]: inactive
outcome [2]: inactive
outcome [3]: inactive

Oc1ccc(/C=C/c2cc(O)cc(O)c2)cc1
outcome [1]: inactive
outcome [2]: inactive
outcome [3]: inactive

CC(C)(CO)COC(=O)C(C)(C)CO
outcome [1]: inactive
outcome [2]: inactive
outcome [3]: inactive

CC(C)[N+](C)(CCOC(=O)C1c2ccccc2Oc2ccccc21)C(C)C
outcome [1]: inactive
outcome [2]: inactive
outcome [3]: inactive

C=C[C@@]1(C)CC(=O)[C@]2(O)[C@@]3(C)[C@@H](O)CCC(C)(C)[C@@H]3[C@H](O)[C@H](OC(C)=O)[C@@]2(C)O1
outcome [2]: inactive
outcome [3]: inactive
